For seven molecules, growth results are on record in PubChem BioAssay (NCI).

The panel holds about 83,000 compounds, 20% with a hit somewhere; the sample as a whole holds those more often.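 Negative percent growth values reflect cell death: -40 means 40% of the cells present at the start died, and -100 means all died.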 Unmarked numbers belong to inactive results. The source made the active and inactive calls. Rule for the calls: active = growth percent below 10; inactive = the rest.

Some test systems named below: DU-145 prostate; K-562 leukemia; MALME-3M melanoma; MDA-MB-231 breast; RXF 393 renal; SF-268 CNS; SF-295 CNS; SF-539 CNS; UACC-257 melanoma; M14 melanoma; HCT-15 colon; HT29 colon; SNB-75 CNS; SNB-19 CNS; U251 CNS; PC-3 prostate; SK-MEL-5 melanoma; UACC-62 melanoma; LOX IMVI melanoma; SK-MEL-28 melanoma.
What all share (experiment): NCI-60 one-dose screen, 48 h (100 = growth as untreated, 0 = no growth, -100 = all killed)
Holding throughout (settings): 10 µM unless noted

For the molecule `O=c1cc(-c2ccccc2)oc2cc(OCc3cn(Cc4ccc(F)cc4)nn3)cc(O)c12`, the growth in the assay with DU-145 prostate was 65.8% [100 µM]; in the assay on K-562 leukemia it was 109% [100 µM]; in the assay on MALME-3M melanoma, 6.44% [100 µM] (active); in the assay with MDA-MB-231 breast it was 12% [100 µM]; with RXF 393 renal, 9.11% [100 µM] (active); in the assay with SF-268 CNS it was 14.4% [100 µM]. Moreover, the growth is 10.4% [100 µM] in the assay on SF-295 CNS; 1.1% [100 µM] (active) in the assay on SF-539 CNS; 86.3% [100 µM] with UACC-257 melanoma; 65.9% [100 µM] with M14 melanoma; 94.4% [100 µM] in the assay with HCT-15 colon; 100% [100 µM] in the assay on HT29 colon. The growth with SNB-75 CNS is -65.9% [100 µM] (active); in the assay with SNB-19 CNS it was -32.7% [100 µM] (active); in the assay with U251 CNS, -16.9% [100 µM] (active); in the assay with PC-3 prostate it was 76% [100 µM]; with SK-MEL-5 melanoma, 84.5% [100 µM]; in the assay with UACC-62 melanoma it was 53.2% [100 µM]. Further, the values for the growth with LOX IMVI melanoma and with SK-MEL-28 melanoma were 78.5% [100 µM] and 93.6% [100 µM], respectively.

On to `Clc1ccc(N2CCN(CCCN3CCN(c4cccc(Cl)c4)CC3)CC2)cc1`, for which the growth was 79.7% in the assay on DU-145 prostate; 38.8% with K-562 leukemia; 52.8% in the assay with MALME-3M melanoma; 50.6% in the assay with MDA-MB-231 breast; 41% in the assay with RXF 393 renal; 79.2% in the assay on SF-268 CNS. For the same molecule, the growth with SF-295 CNS is 51.7%; with SF-539 CNS, 56.4%; in the assay with UACC-257 melanoma it was 37.4%; with M14 melanoma, 44.1%; in the assay on HCT-15 colon it was 40.2%; with HT29 colon it was 34.7%. In addition, the growth in the assay on SNB-75 CNS is 52.3%; with SNB-19 CNS, 63.3%; in the assay on U251 CNS, 55.2%; with PC-3 prostate it was 45.3%; with SK-MEL-5 melanoma, 1.8% (active); in the assay on UACC-62 melanoma it was 58.9%. Also, the growth was 48.4% in the assay on LOX IMVI melanoma and 84.6% with SK-MEL-28 melanoma.

For `CCOC(=O)c1nc2c3ccccc3ccn2c1C(=O)OC`, the growth is 104% with DU-145 prostate; 113% in the assay on K-562 leukemia; 100% in the assay on MALME-3M melanoma; 99.9% in the assay on MDA-MB-231 breast; 93.8% in the assay on RXF 393 renal; 101% with SF-268 CNS. Further, the growth in the assay with SF-295 CNS is 106%; in the assay with SF-539 CNS it was 100%; in the assay on UACC-257 melanoma, 102%; in the assay with M14 melanoma, 107%; in the assay on HCT-15 colon, 97%; with HT29 colon it was 90.1%. The growth was 78.9% with SNB-75 CNS; 91.4% with SNB-19 CNS; 96.2% with U251 CNS; 105% in the assay on PC-3 prostate; 96.6% in the assay with SK-MEL-5 melanoma; 89.4% in the assay on UACC-62 melanoma. In addition, the growth with LOX IMVI melanoma is 109%; in the assay with SK-MEL-28 melanoma, 96.5%.

Regarding `COc1ncc(-c2ccc3nccc(C#CCCCCC(=O)O)c3c2)cc1NS(=O)(=O)c1ccc(F)cc1F`, the growth in the assay on DU-145 prostate was 40.9%; in the assay on K-562 leukemia, 78.6%; in the assay on MALME-3M melanoma, -21.4% (active); in the assay on MDA-MB-231 breast, 41.9%; with RXF 393 renal, -20% (active); in the assay on SF-268 CNS, 36.5%. Further, the growth with SF-295 CNS was 6.94% (active); in the assay on SF-539 CNS, -9.14% (active); in the assay on UACC-257 melanoma, -2.67% (active); in the assay with M14 melanoma, 13.9%; with HCT-15 colon, 27.7%; in the assay on HT29 colon it was 16.1%. For the same molecule, the growth in the assay on SNB-75 CNS is -12.5% (active); with SNB-19 CNS it was 31.1%; with U251 CNS, 31.6%; in the assay with PC-3 prostate it was 19.8%; with SK-MEL-5 melanoma, 10.3%; in the assay on UACC-62 melanoma, -12.6% (active). The figures for the growth in the assay on LOX IMVI melanoma and in the assay on SK-MEL-28 melanoma were 28.2% and 7.69% (active), respectively.

Regarding `COc1cccc(-c2[nH]c(=S)ncc2C(=O)c2ccccc2)c1`, the growth was 98.4% with DU-145 prostate; 35% in the assay with K-562 leukemia; 71% in the assay with MALME-3M melanoma; 99.3% in the assay on MDA-MB-231 breast; 90.6% in the assay on RXF 393 renal; 90% in the assay on SF-268 CNS. In addition, the growth in the assay on SF-295 CNS is 68.6%; in the assay with SF-539 CNS it was 84.9%; in the assay on UACC-257 melanoma, 97.3%; in the assay with M14 melanoma, 61.9%; in the assay with HCT-15 colon, 50.8%; in the assay on HT29 colon, 46.8%. The growth with SNB-75 CNS is 66.6%; in the assay on SNB-19 CNS it was 82.9%; in the assay with U251 CNS, 85%; in the assay with PC-3 prostate, 91.6%; in the assay on SK-MEL-5 melanoma, 83.2%; in the assay with UACC-62 melanoma it was 74.3%. For the same molecule, the growth in the assay on LOX IMVI melanoma is 72.4%; with SK-MEL-28 melanoma it was 81.4%.

`CC1(C)[C@@H](NOCCCN)CC[C@]2(C)[C@H]3C(=O)C=C4[C@@H]5C[C@](C)(C(=O)O)CC[C@]5(C)CC[C@@]4(C)[C@]3(C)CC[C@@H]12`: the growth with DU-145 prostate is -49.8% [100 µM] (active); in the assay with K-562 leukemia it was -8.83% [100 µM] (active); in the assay on MALME-3M melanoma, -100% [100 µM] (active); with MDA-MB-231 breast, -88.4% [100 µM] (active); in the assay with RXF 393 renal it was -54.3% [100 µM] (active); in the assay with SF-268 CNS it was -51.8% [100 µM] (active). Also, the growth in the assay on SF-295 CNS was -56.3% [100 µM] (active); with SF-539 CNS, -93.5% [100 µM] (active); in the assay with UACC-257 melanoma, -44.5% [100 µM] (active); in the assay with M14 melanoma, -20.3% [100 µM] (active); in the assay on HCT-15 colon, -15% [100 µM] (active); with HT29 colon, -57.8% [100 µM] (active). In addition, the growth in the assay with SNB-75 CNS is -56.5% [100 µM] (active); in the assay with SNB-19 CNS it was -54.9% [100 µM] (active); in the assay on U251 CNS, -71.6% [100 µM] (active); in the assay with PC-3 prostate, -19.6% [100 µM] (active); in the assay with SK-MEL-5 melanoma it was -51.4% [100 µM] (active); in the assay with UACC-62 melanoma it was -100% [100 µM] (active). The growth was -82.6% [100 µM] (active) in the assay with LOX IMVI melanoma and -80.7% [100 µM] (active) in the assay with SK-MEL-28 melanoma.

On to `C#C[C@]1(O)CC[C@H]2[C@@H]3CC=C4c5nc(Nc6ncccn6)sc5CC[C@]4(C)[C@H]3CC[C@@]21C`, for which the growth is 61.1% with DU-145 prostate; 33.8% in the assay on K-562 leukemia; 47.6% with MALME-3M melanoma; 34.2% with MDA-MB-231 breast; -59.1% (active) in the assay on RXF 393 renal; 29.5% in the assay on SF-268 CNS. The growth is -66.2% (active) in the assay with SF-295 CNS; -50.1% (active) in the assay on SF-539 CNS; -16% (active) in the assay with UACC-257 melanoma; 43.8% with M14 melanoma; 33.1% with HCT-15 colon; 55.4% in the assay on HT29 colon. Besides, the growth in the assay on SNB-75 CNS was -7.12% (active); in the assay with SNB-19 CNS it was 64.8%; in the assay with U251 CNS, 21.9%; in the assay on PC-3 prostate, 32.1%; in the assay on SK-MEL-5 melanoma, 68.1%; in the assay on UACC-62 melanoma it was 1.81% (active). Also, the growth in the assay with LOX IMVI melanoma is 26.9%; with SK-MEL-28 melanoma, -41.4% (active).
